# TrxR1 inh: blocks rat thioredoxin reductase 1. Potency, µM (top dose mostly 114 µM), for inactives: at the top dose activity change, negative = inhibition, actives largely listed as inhibitors. 390,000 compounds, 1% hits. AID 588453. recombinant rTrxR1, NADPH fluorescence consumption, selenite substrate; also: nearly all actives have a fitted effect of over 65% in size
#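 Rat TrxR1 (90 nM in the dispensed reagent) was pre-reduced with 400 uM NADPH for 5 min at room temperature, then incubated with compound for 15 min. After 400 uM selenite was added, NADPH fluorescence (Ex 340/Em 450 nm) was followed for 8 min.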
# USP2a block: blocks human ubiquitin-specific protease USP2a; O75604; USP2 core, Ub-CHOP2 coupled fluorogenic reporter, 485/531; Potency, µM (titrated, usually from 38.3 µM), inactives show at the highest dose activity change, negative = inhibition, hits mostly inhibitors; 330,000 compounds, 0.01% hits; AID 463254;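 also: plate controls were DMSO wells for no effect and full inhibition by NEM control for full effect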
# Target sequence (O75604 whole entry, looked up): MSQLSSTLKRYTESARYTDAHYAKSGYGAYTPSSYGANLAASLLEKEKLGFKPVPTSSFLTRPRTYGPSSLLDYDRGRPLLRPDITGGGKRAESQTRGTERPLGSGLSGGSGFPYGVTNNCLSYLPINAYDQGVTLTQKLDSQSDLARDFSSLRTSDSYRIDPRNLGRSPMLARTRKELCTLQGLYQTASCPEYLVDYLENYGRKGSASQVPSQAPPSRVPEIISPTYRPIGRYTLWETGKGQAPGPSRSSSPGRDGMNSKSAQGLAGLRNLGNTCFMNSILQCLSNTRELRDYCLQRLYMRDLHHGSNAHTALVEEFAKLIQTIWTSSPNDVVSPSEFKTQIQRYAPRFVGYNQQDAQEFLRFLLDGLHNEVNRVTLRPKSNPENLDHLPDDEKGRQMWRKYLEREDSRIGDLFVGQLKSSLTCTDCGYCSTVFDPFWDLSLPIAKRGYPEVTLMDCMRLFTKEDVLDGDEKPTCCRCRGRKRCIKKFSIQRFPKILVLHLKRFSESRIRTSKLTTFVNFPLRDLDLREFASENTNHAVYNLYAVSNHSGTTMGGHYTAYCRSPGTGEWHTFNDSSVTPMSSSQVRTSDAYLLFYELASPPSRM
#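 Deubiquitinase activity read as fluorescence (485/531 nm) after Ub-CHOP2 cleavage activates the enterokinase reporter on its substrate; USP2 core 10nM, Ub-CHOP2 and substrate 25nM each, 30min compound preincubation then 60min RT; data normalized to NEM, curves fitted.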
# RGS4 inhibitor: blocks human RGS4-accelerated GTP hydrolysis; Transcreener GDP fluorescence polarization, RGS4-accelerated GTP hydrolysis; 390,000 compounds, 0.039% hits; P49798; Potency, µM (doses to about 114 µM), for the others: top-dose activity change, negative = inhibition, hits mostly inhibitors; AID 504845; also: nearly all actives have a fitted effect of over 75% in size
#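 MLSMR compounds (23 nl, pin-transferred) preincubated 10 min at room temperature with a 500nM (2x) first reagent, then RGS4 at 900nM (2x) plus Transcreener GDP mix added; fluorescence polarization (620/688 nm) read before and after 90 min at 30 °C.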
# GALK inh: inhibitors of human galactokinase; Purified GALK, Kinase-Glo residual ATP luminescence; Potency, µM (series often up to 57.5 µM), inactives show top-dose activity change, negative = inhibition, hits mostly inhibitors; 270,000 compounds, 0.007% hits; AID 1868
#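 5 nM enzyme, 35 uM ATP, 100 uM galactose, 20 mM HEPES pH8.0, 5 mM MgCl2; 1 h RT; residual ATP by Kinase-Glo Plus luminescence, qHTS format.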
# Eya2 inh: blocks the phosphatase activity of human Eya2; recombinant Eya2, OMFP fluorescence dephosphorylation (OMFP is methylfluorescein phosphate); AID 488837; Potency, µM (doses to about 76.9 µM), for inactives: at the top dose activity, negative = inhibition, hits mostly inhibitors; 330,000 compounds, 0.006% hits
#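 Eya2 (0.2 uM) preincubated 10 min at ambient with compound, then OMFP substrate added at 50 uM; 10 min reaction in 50 mM HEPES pH 7.5, 50 mM NaCl, 5 uM MgCl2, 0.05% BSA, 1 mM DTT. Fluorescence read at Ex 485/Em 525 nm.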
# TrxR1 substrate: rat thioredoxin reductase 1 substrate activity. O89049. purified TrxR1 substrate turnover, NADPH consumption readout. Potency, µM (doses to about 114 µM), without a hit: at the top dose activity change, negative = substrate turnover. 390,000 compounds, 0.01% hits. AID 588456; also: nearly all actives have a fitted effect of over 50% in size
#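 Rat TrxR1, dispensed at 90 nM, was prereduced with 400 uM NADPH (final) for 5 min at ~22 deg C, then incubated with compound 15 min before 400 uM selenite. A first-read NADPH fluorescence drop versus no-compound background flagged substrates.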
# An asterisk follows results filed as active; i = inactive; ? = inconclusive; · = no result given; ! = repeats disagree; [ ] = remark or other dose. Most compounds without a hit are left out; they make up all but 1% or so of the library. Calls follow the shape of the dose curve; as a rule, active = well fitted curve in the direction sought with a large enough effect; inconclusive = small, poorly fitted or top-dose-only effect, or another doubt; inactive = no such curve, though single readings can be large; an effect the other way counts as inactive or inconclusive. Unless noted, % is scaled to controls: 0 for no effect and ±100 for the full control effect; potency is read from the fitted curve at half-maximal effect.
SMILES,TrxR1 inh,USP2a block,RGS4 inhibitor,GALK inh,Eya2 inh,TrxR1 substrate
COc1ccc(OC)c(NC(=O)c2cccc3c2C(=O)N(C2CCCCC2)C3)c1,22.4µM*!,-0.6%,?,-3.8%,5.7%,6.7%
CCn1c(SCC(=O)N2c3ccccc3Sc3ccccc32)nnc1-c1ccco1,20µM*,-2.6%,-17.2%,-0.2%,-22.7%,9.3%
O=C1C[C@H]2C=CCc3cccc(c32)CN1Cc1cccc(F)c1,-19.2%,·,·,·,·,-0.1%
CC(C)(C)n1ncc2c(=O)n(Cc3ccccc3C(F)(F)F)cnc21,3.0%,·,·,·,·,-2.6%
O=S(=O)(Nc1c(Br)cc(Br)c2cccnc12)C1CC1,?,·,-20.4%,·,·,-6.1%
CC(=O)Oc1ccc(N2C(=O)CCC2=O)cc1,7.1%[11.4 µM],0.8%,-16.9%,-1.8%,0.9%,7.0%[57.1 µM]
CCCC(=O)N1c2nc(-c3ccco3)nn2C2(CCCCC2)[C@@H]2CCCC[C@@H]21,?,·,-46.1%,·,·,-1.8%
CCOC(=O)N1CCN(C(=O)c2ccc3c(c2)NC(=O)/C(=C\c2ccc(OC)c(OC)c2)S3)CC1,25.1µM*,2.4%,?,7.1%,-12.9%,-6.0%
CCCCCC(=O)N/N=C/c1ccc([N+](=O)[O-])o1,?,-1.5%,5.5%,-0.2%,6.7%,0.6%
NC(CO)C(=O)NNCc1ccc(O)c(O)c1O (stereo not drawn),5.97µM*,8.0%,9.47µM*,-1.0%,0.9%,12.5%[57.1 µM]
Cc1cc(C)nc(Sc2ccc([N+](=O)[O-])cc2[N+](=O)[O-])n1,10µM*,5.9%,-5.8%,0.9%,0.2%,-14.8%
COc1cc(/C=C2\N=C(C)OC2=O)cc(OC)c1OC,44.7µM*,0.4%,-46.2%,0.0%,0.1%,5.1%
CCCCNC(=O)CS(=O)Cc1nc(-c2cccs2)oc1C (stereo not drawn),6.31µM*,5.3%,-52.9%,2.7%,-7.9%,5.2%[57.1 µM]
CCN1C(C(=O)c2ccccc2)=C(OC(=O)COc2ccccc2)c2ccccc2S1(=O)=O,28.2µM*,·,41.8%,·,·,-6.7%
O=c1[nH]c2ccccc2nc1/C=C(\O)c1cccs1,3.9%[57.1 µM],?,-8.8%,4.9%,-1.7%,-2.1%[57.1 µM]
CCOc1cc(/C=C2\C(=O)ON=C2c2ccccc2)ccc1OC,17.8µM*,2.8%,?,3.0%,-11.7%,1.1%
COc1ccc(/C=C/C(=O)NCC2COc3ccccc3O2)c(OC)c1 (stereo not drawn),43.3%[57.1 µM],-1.3%,-30.0%,8.2%,-12.3%,-10.4%[57.1 µM]
O=C(CN1C(=O)CC(c2ccco2)Sc2ccccc21)Nc1ccccc1F (stereo not drawn),25.1µM*,-0.1%,?,-2.8%,-0.8%,2.3%
COc1ccc(-c2nnc3sc(COc4ccccc4)nn23)cc1,-8.3%,-0.6%,-2.3%,-0.6%,-3.4%,-5.5%
O=C(/C=C/c1ccccc1[N+](=O)[O-])Oc1ccccc1,·,1.1%,·,4.7%,-4.0%,·
Cc1ccccc1NC(=O)CSc1n[nH]c(-c2ccco2)n1,-7.0%,10.5%,7.9%,0.9%,-26.3%,-7.3%
CC1(C)CC(=O)C([C@H]2C3=C(CC(C)(C)CC3=O)Oc3ccccc32)C(=O)C1,·,·,i,·,·,·
C/C=C1\COC(C(=O)NCc2cccc(OC)c2OC)(C(F)(F)F)C=C1C=C1CCCCC1 (stereo not drawn),5.01µM*,·,9.2%,·,·,-3.3%
CCCCN(C(=O)c1cc(-c2ccco2)nc2ccccc12)c1c(N)n(CCC)c(=O)[nH]c1=O,79.4µM*,1.0%,-31.7%,·,5.5%,-0.4%
CC(C)CCNC(=O)c1cc(-c2ccco2)nc2ccccc12,-23.9%,3.0%,15.0%,-2.1%,-8.8%,137.5%
SMILES,TrxR1 inh,USP2a block,RGS4 inhibitor,GALK inh,Eya2 inh,TrxR1 substrate
O=C(O)CNC(=O)/C(=C/c1ccco1)NC(=O)/C=C/c1ccccc1,11.1%,2.0%,-13.1%,-0.3%,1.4%,3.7%
Cc1cc(C(=O)NNC(=O)/C=C/c2ccco2)c(C)o1,2.82µM*,-0.6%,-42.4%,·,-3.0%,3.9%
Oc1cc(O)c(CN2CCOCC2)cc1CN1CCOCC1,11.2µM*,·,-9.4%,·,·,-4.4%
CCCCCC1CCNCC1,13.2%,·,·,·,·,11.4%
Cc1ccc(NC(=S)NCCSc2ccc(Cl)cc2)cc1,2.5%[57.1 µM],-2.7%,-28.4%,-1.0%,6.9%,4.9%
O=C(CCNc1ccc(F)cc1)c1ccco1,11.2µM*,-0.1%,-4.1%,0.2%,4.4%,-4.5%
N#CCSc1nc2c(c(=O)n1Cc1ccco1)C1(CCCC1)Cc1ccccc1-2,44.7µM*,2.2%,-36.7%,-1.3%,-18.3%,5.9%
CCc1ccc(CNc2ccc(O)cc2)cc1,?,1.7%,?,-2.0%,7.7%,-10.8%[57.1 µM]
O=C(NC1CCCCC1)Sc1ccc(Cl)cc1,17.8µM*,0.1%,?,-0.5%,3.4%,3.9%
Cc1ccc(N2C(=O)N(CC(=O)Nc3cccc(Cl)c3)C(=O)C2C)cc1 (stereo not drawn),-10.2%,2.7%,-1.1%,·,12.4%,-6.4%
c1csc(-c2nc(N3CCN(Cc4ccc5c(c4)OCCO5)CC3)c3ccccc3n2)c1,-2.9%,·,6.0%,·,·,2.6%
O=C(/C=C/c1ccco1)Nc1cccnc1Cl,15.8µM*,1.7%,-43.1%,-0.8%,4.4%,0.6%
CC(C)COC(=O)NCC12C=CC(O1)C1C(=O)N(c3ccc(Cl)cc3)C(=O)C12 (stereo not drawn),14.1µM*,0.0%,-15.6%[11.4 µM],0.4%,1.3%,13.3%[57.1 µM]
Cc1oc(=O)c(NC(=O)c2ccc(Cl)cc2)cc1C(=O)c1ccccc1,?,-3.1%,?,4.2%,11.0%,5.0%
COc1ccc(OC)c(NC(=O)c2c(NCc3cccs3)sc3c2CCCC3)c1,44.7µM*,·,9.2%,·,·,-4.9%
COc1ccccc1N1CCN(C(=O)c2cc(-c3ccco3)on2)CC1,44.7µM*,-0.4%,-3.6%,1.5%,-15.2%,3.2%
CCOC(=O)c1[nH]c(=O)[nH]c1COC(=O)c1cc2ccccc2o1,3.16µM*,0.8%,-16.8%,2.6%,0.0%,0.7%
C[C@H]1C(=O)N(S(=O)(=O)c2ccccc2[N+](=O)[O-])[C@H]1c1ccc(-c2ccccc2)cc1,?,·,-17.0%,·,·,-2.3%
Cn1c(=O)c(C(=O)COC(=O)c2cc(-c3ccco3)nc3ccccc23)c(N)n(Cc2ccccc2)c1=O,·,-0.9%,·,·,4.9%,·
O=C(CNC(=O)c1ccccc1)Sc1ccccc1,12.6µM*,·,-18.4%,·,·,3.9%

# Compound activity as filed in PubChem.
